Structures are written as SMILES. About 3,600 (5.5%) of roughly 65,000 compounds were called active. What follows is part of a selection rich in actives, with near analogues and random picks from the rest. A number with no mark means an inactive call.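 Rule for the calls: active = at 10 µM, mean starting fluorescence two-fold or more over control wells; inactive = the rest.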

The test in a line: intrinsic fluorescence of library compounds, ex339/em460 – biochemical, MLSMR library, data from DPM-DC assay, artefact control, profiling panel (AID 709).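 Note: signal is the first read of a kinetic run.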 The note with it: compound autofluorescence, ex339/em460 nm, NADH buffer; at 10 µM; active compounds read high; 1 = no-compound wells, NADH background.
As for `CC(c1nnc(SCC(=O)Nc2sccc2C#N)n1-c1ccc(Cl)cc1)N(C)C` (stereo not given), the fluorescence fold increase is 1.06. In the case of `Cc1ccc(CCn2c3c(c4ccccc42)CN(C)CC3)cn1`, the fluorescence fold increase is 1.12. The figure for `CC(C)(O)C#Cc1ccc(C(=O)N2CCC(C(N)=O)(N3CCCCC3)CC2)cc1` is 1.1; for `FC(F)(F)c1cc(-c2ccco2)nc(N2CCOCC2)n1` it is 1.11; for `COCCCn1c2nc3ccccc3nc2c2c(=O)n(Cc3ccc(Cl)cc3)c(C)nc21` it is 3.88 (active). Take `O=C(O)c1ccc(NC(=O)C2CCCCC2)cc1`: the fluorescence fold increase was 1.11. In the case of `C=CCSC1=C(C#N)C(c2cc(Br)c(O)c(OC)c2)CC(=O)N1` (stereo not given), the fluorescence fold increase is 1.07. In the case of `CCOC(=O)N1CCN(C(=O)c2nn(-c3ccc(C)cc3)c(=O)c3c2c2ccccc2n3C)CC1` it was 2.21 (active). In the case of `CC1=C(C(=O)Nc2ccc(Cl)cc2)C(c2ccco2)NC(=O)N1` (stereo not given) it was 1.1; in that of `CC(C)CNC(=O)C1CCCN(S(=O)(=O)c2ccc(-n3cnnn3)cc2)C1` (stereo not given), 1.07; in that of `COc1ccc2[nH]c3ccc(OC)cc3c2c1`, 1.46. Take `O=C(CN1C(=O)C2C3C=CC(C3)C2C1=O)NCCc1ccccc1Cl` (stereo not given): the fluorescence fold increase is 1.05. The figure for `O=C(CC1OC(=O)c2ccccc21)NC1CCCCC1` (stereo not given) is 1.08; for `Cc1nc2c(-c3ccccc3)c(C)[nH]n2c(=O)c1Cl` it is 2.16 (active); for `COC(=O)c1ccc2c(c1)S(=O)(=O)NC(=NCCCN1CCOCC1)S2` it is 1.06. In the case of `c1ccc(-n2ncc3c(N4CCCC4)ncnc32)cc1` it was 1.04. In the case of `CCCCNC(=O)c1c[nH]c2ccc(S(=O)(=O)Nc3ccc(OCC)cc3)cc2c1=O`, the fluorescence fold increase was 1.15. Regarding `O=C(Nc1ccccc1N1CCN(C(=O)c2ccccc2)CC1)c1ccc2c(c1)OCO2`, the fluorescence fold increase is 1.1.

`Cc1ccc(OCC(=O)Nc2ccc(-c3nnc(-c4ccco4)o3)cc2)cc1`: the fluorescence fold increase is 1.37. In the case of `CCOC(=O)C1CCN(C(=O)CSc2cc(=O)n(C)c3ccccc23)CC1`, the fluorescence fold increase was 1.32. As for `CC(C)C[C@H](NC(=O)[C@@H]1O[C@H]1C(=O)O)C(=O)NCCCCN=C(N)N`, the fluorescence fold increase is 1.01.

For `O=C(Cn1cnc2c(nnn2-c2ccccc2)c1=O)N1CCC(Cc2ccccc2)CC1`, the fluorescence fold increase was 1.07. The figure for `COc1ccc2oc(=O)c(C(=O)O)cc2c1` is 3.98 (active); for `CCOc1ccc2cc(C#N)c(SCC(=O)OC)nc2c1` it is 1.95. In the case of `Cc1cccc(N(CC(O)CN(C)C)S(=O)(=O)c2ccccc2)c1` (stereo not given) it was 1.08; in that of `O.O.O.O=S(=O)([O-])OC[C@H]1O[C@@H](O[C@]2(COS(=O)(=O)[O-])O[C@H](OS(=O)(=O)[O-])[C@@H](OS(=O)(=O)[O-])[C@@H]2OS(=O)(=O)[O-])[C@H](OS(=O)(=O)[O-])[C@@H](OS(=O)(=O)[O-])[C@@H]1OS(=O)(=O)[O-].[Al]`, 1.14; in that of `CCCc1nc(-c2ccccc2O)n(-c2ccccc2)n1`, 1.12. Consider `O=S(=O)(NCc1ccc2c(c1)OCO2)c1cccc2nsnc12`, for which the fluorescence fold increase is 1.04. In the case of `Fc1ccc(-c2ccc(-c3nn4c(-c5ccco5)nnc4s3)o2)cc1`, the fluorescence fold increase is 1.49. In the case of `COc1ccc2[nH]c(=O)c(CN(Cc3nnnn3CCc3ccccc3)CC3CCCO3)cc2c1` (stereo not given) it was 2.03 (active); in that of `COc1cccc(NC(=O)CN(C)S(=O)(=O)c2ccc(C)cc2)c1`, 1.1. In the case of `CCOC(=O)c1c(C)n(C)c2ccc(OC)c(NC(=O)CN3CCC4(CC3)OCCO4)c12` it was 1.04. The figure for `COCCNC(=S)c1ccc(OC)cc1` is 1.02; for `COCCNc1nc(-n2nc(C)cc2C)nc2sc3c(c12)CCCC3` it is 3.57 (active).

As for `Cc1ccc(Cn2c(NC(=O)c3ccco3)nc3ccccc32)cc1`, the fluorescence fold increase is 1.32. In the case of `O=C(Nc1ccncc1)c1c(F)cccc1F` it was 1.11. The figure for `O=S(=O)(O)c1nc2ccccc2n1Cc1ccc(Cl)cc1` is 1.22; for `COc1ccc(-c2nc(-c3ccccc3)no2)c(OC)c1` it is 1.12. The figure for `COc1ccc(Nc2oc(-c3ccccc3Cl)nc2C#N)cc1` is 2.11 (active); for `OCc1n[nH]c(CO)n1` it is 1.04; for `COCCCNC(=O)c1ccc2c(c1)ncn2-c1ccccc1OC` it is 1.07.

Turning to `CCc1cc(=O)oc2cc(OCC(=O)N3CCCc4ccccc43)ccc12`, the fluorescence fold increase is 1.26. The figure for `COc1cccc(-c2cc3nc4c(c(N5CCC6(CC5)OCCO6)n3n2)CCCC4)c1` is 1.74; for `COc1ccc(OC)c(NC(=O)CSc2nc(N)c(-c3ccccc3)c(=O)[nH]2)c1` it is 1.08. The figure for `COc1cc2cc(CN(CCN3CCCC3)C(=O)Nc3ccccc3Cl)c(=O)[nH]c2cc1OC` is 2.13 (active); for `CCCn1c(=O)c2[nH]c(C3CCCC3)nc2n(CCC)c1=O` it is 1.03; for `CCc1ccc2oc(=O)cc(CN3CCCCC3C)c2c1` (stereo not given) it is 1.11. In the case of `COc1ccc(NC(=O)c2ccc(OC)cc2)cc1` it was 1.13; in that of `COc1ccc(C2C3=C(OC(C)=O)c4ccccc4C3=Nc3c2c(=O)n(C)c(=O)n3C)cc1` (stereo not given), 1.09; in that of `Cc1ccc2oc(=O)c3cnn(CC(=O)N4CCCCCC4)c3c2c1`, 1.04. Consider `CCn1nc(NC(=O)c2ccco2)c2cc3ccc(C)cc3nc21`, for which the fluorescence fold increase is 3.62 (active). In the case of `COc1ccc(-c2nn3c(-c4ccccc4)nnc3s2)cc1OC` it was 1.69; in that of `CC(C)CCNc1nc(N2CCCC2)c2c(c1C#N)CCN(C)C2`, 1.63.

Turning to `CCC(C)(C)n1nnnc1C(c1cccs1)N1CCN(c2nc3ccccc3s2)CC1` (stereo not given), the fluorescence fold increase was 1.35.

With `CCCCCC(=O)Nc1ccc2oc(-c3ccncc3)nc2c1`, the fluorescence fold increase is 3.72 (active). In the case of `CCOC(=O)c1ccn(-c2nc(-c3ccco3)cc(C(F)(F)F)n2)n1` it was 2.09 (active); in that of `O=S(=O)(NCCNS(=O)(=O)c1ccccc1)c1ccccc1`, 1.04; in that of `COc1ccc(CN2CC(C(=O)NCCN3CCN(c4ccccc4F)CC3)CC2=O)cc1` (stereo not given), 1.08. With `Cc1ccc(C(=O)NCC2CCCO2)o1` (stereo not given), the fluorescence fold increase is 1.14.

Regarding `CC(Cc1cccs1)NC(=O)NC1CCCCC1` (stereo not given), the fluorescence fold increase is 1.06. For `Cc1c(C(=O)Nc2ccccc2Cl)oc2ccc(S(=O)(=O)N3CCC4(CC3)OCCO4)cc12`, the fluorescence fold increase is 3.37 (active). Regarding `CCCCN(CCCC)C(=O)CCS(=O)(=O)c1ccc2c(c1)n(C)c(=O)c(=O)n2C`, the fluorescence fold increase is 1.23. In the case of `COc1cc(OC)c(NC(=O)c2ccc(Br)o2)cc1Cl` it was 1.09. In the case of `Cc1noc(C)c1COC(=O)Cn1c(C)nc2ccccc21` it was 1.09. The figure for `CC(C)c1nc(N2CCOCC2)c(C#N)c2c1COC(C)(C)C2` is 2.28 (active); for `O=C(CN1C(=O)CCC1=O)Nc1ccc(S(=O)(=O)N2CCOCC2)cc1` it is 1.15.

Consider `Cc1c(C(=O)N2CCOCC2)[nH]c2ccc(OCc3ccccc3)cc12`, for which the fluorescence fold increase is 1.13. In the case of `COc1ccccc1Oc1ccc(S(=O)(=O)Nc2cccnc2)cc1` it was 1.1. For `COc1ccc(OCC(=O)N2CCOCC2)cc1`, the fluorescence fold increase was 1.05. In the case of `O=C(NCc1ccccn1)c1cc2ccccc2oc1=O` it was 1.48; in that of `Nc1cc(=O)nc(SCc2ccccc2)n1Cc1ccco1`, 1.05; in that of `CCOC(=O)c1[nH]cnc1C(=O)NC1CCCCC1`, 1.07. The figure for `COc1ccc2nc(N3CCCC(O)C3)c(C#N)cc2c1` (stereo not given) is 2.58 (active); for `CCOC(=O)c1cc2ccccc2nc1C` it is 1.08; for `O=C(CCN1C(=O)c2ccccc2C1=O)NCCN1CCOCC1` it is 1.02.

As to `CCN(CC)C(=O)CSc1nnc(-c2cccc(OC)c2)o1`, the fluorescence fold increase was 1.05. `COc1cccc(-c2nnc(N(C)C(=O)c3ccno3)s2)c1`: the fluorescence fold increase was 1.38.

Consider `NC(=O)C1CCN(C2OC(=O)c3ccccc32)CC1` (stereo not given), for which the fluorescence fold increase was 1.08. The figure for `CN(CCc1ccccn1)S(=O)(=O)c1ccc2c3c(cccc13)C(=O)N2` is 3.89 (active); for `Cn1c(CCN2CCCCCC2)nc2cc(NC(=O)Nc3ccccc3)ccc21` it is 1.24. `C=C(C)c1cccc(C(C)(C)NC(=O)N2CCN(c3ncccn3)CC2)c1`: the fluorescence fold increase was 1.1. The figure for `CC1(C)CC(=O)c2cc(OCC(=O)NCC3CCCO3)ccc2O1` (stereo not given) is 5.06 (active). On to `CCC(=O)N(Cc1cc2cc(OC)ccc2[nH]c1=O)c1ccccc1C`, for which the fluorescence fold increase was 3.71 (active). In the case of `O=C(OC1CCOC1=O)c1ccc(-c2nc3ccccc3s2)s1` (stereo not given) it was 5 (active); in that of `O=C(NCCCN1CCCCCC1)C1CC(=O)N(C2CCCC2)C1` (stereo not given), 1.16; in that of `CCOC(=O)c1c(C(C#N)C#N)cc(C)nc1C`, 0.98. In the case of `CSCCC(NC(N)=O)C(=O)N(C)CC(=O)Nc1ccc(C)cc1` (stereo not given) it was 0.91; in that of `Cc1ccc(C(C(=O)NCc2ccco2)N(CC2CCCO2)C(=O)Cn2nnc3ccccc32)cc1` (stereo not given), 0.88. In the case of `O=C(CC1N=C2c3ccccc3N=C(SCc3ccccc3Cl)N2C1=O)NCc1ccco1` (stereo not given) it was 1.58.

Regarding `CC1(C)Cc2c(C#N)c(SCc3nc4ccccc4[nH]3)nc(N3CCOCC3)c2CO1`, the fluorescence fold increase was 1.39. In the case of `CCOc1ccc2nc(NC(=O)CSc3nc4c(c(=O)n(C)c(=O)n4C)n3CC)sc2c1` it was 1.12; in that of `CCOC(=O)N1CCN(C(=O)CSc2ccc(Cl)cc2)CC1`, 1.07. In the case of `c1ccc(-c2cn3cccnc3n2)cc1` it was 2.51 (active).

Regarding `O=C(OCC(=O)N1CCN(C(=O)c2ccco2)CC1)c1ccccc1Cc1ccccc1`, the fluorescence fold increase is 0.99. In the case of `Cc1ccc(C)c(S(=O)(=O)n2cnc3ccccc32)c1` it was 1.02. In the case of `CC1Oc2ccccc2N(Cc2cccnc2)C1=O` (stereo not given) it was 1.14; in that of `Cc1ccc(C(=O)COc2cccc(NC(=O)c3ccco3)c2)cc1`, 1.18.

For `CCOC(=O)C1CCN(C(=O)c2oc3ccc(S(=O)(=O)N4CCCCCC4)cc3c2C)CC1`, the fluorescence fold increase was 1.08. In the case of `Cc1cn(C2C=CC(CO)O2)c(=O)[nH]c1=O` (stereo not given) it was 1.07; in that of `c1ccc(Nc2n[nH]nc2-c2ccccc2)cc1`, 1.07.

For the origin of these results see PubChem BioAssay AID709 (SRMLSC, 2007).
